The GenesisPotency data set
Hit rate of the full screen: of about 290,000 compounds, about 3,000 (1%) were called active. Rule as the data show it: active = inhibition mostly above about 36% (no sharp cut-off); inactive = mostly below about 34%. Only a selection was taken, and actives are over-represented in it overall.

Target: T1, Nucleotide-binding oligomerization domain-containing protein 1, Homo sapiens (UniProt Q9Y239)
T1 sequence (whole entry): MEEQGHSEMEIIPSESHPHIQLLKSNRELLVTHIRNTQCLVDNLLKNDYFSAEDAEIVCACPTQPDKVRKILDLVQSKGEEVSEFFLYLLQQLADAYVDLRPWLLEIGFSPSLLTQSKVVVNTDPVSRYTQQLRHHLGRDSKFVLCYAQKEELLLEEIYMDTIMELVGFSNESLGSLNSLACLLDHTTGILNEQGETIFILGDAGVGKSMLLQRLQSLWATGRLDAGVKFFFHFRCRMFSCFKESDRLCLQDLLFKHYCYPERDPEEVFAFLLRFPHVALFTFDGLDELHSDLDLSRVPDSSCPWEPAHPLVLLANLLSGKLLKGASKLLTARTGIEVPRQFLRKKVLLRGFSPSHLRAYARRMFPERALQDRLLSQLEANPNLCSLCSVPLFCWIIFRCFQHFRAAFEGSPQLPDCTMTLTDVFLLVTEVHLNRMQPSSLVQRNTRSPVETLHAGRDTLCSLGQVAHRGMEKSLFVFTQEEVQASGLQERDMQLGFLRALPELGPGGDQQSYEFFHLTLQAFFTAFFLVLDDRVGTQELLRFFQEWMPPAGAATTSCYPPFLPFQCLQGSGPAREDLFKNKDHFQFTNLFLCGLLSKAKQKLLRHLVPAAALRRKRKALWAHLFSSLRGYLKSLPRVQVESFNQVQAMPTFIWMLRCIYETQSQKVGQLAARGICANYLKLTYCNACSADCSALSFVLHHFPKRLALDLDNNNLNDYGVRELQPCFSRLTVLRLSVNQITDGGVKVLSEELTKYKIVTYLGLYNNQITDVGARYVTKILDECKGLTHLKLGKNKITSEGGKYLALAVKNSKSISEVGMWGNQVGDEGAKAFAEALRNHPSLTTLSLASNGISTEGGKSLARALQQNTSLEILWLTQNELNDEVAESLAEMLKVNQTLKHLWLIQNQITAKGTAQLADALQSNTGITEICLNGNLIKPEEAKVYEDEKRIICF
Assay: inhibition of NOD1-driven NF-kB reporter – cell-based, luminescence, uHTS, primary screen (AID 1578)

outcome, active:
COc1cc(Nc2nc3ccccc3nc2NS(=O)(=O)c2ccc([N+](=O)[O-])cc2)cc(OC)c1OC
Cc1ccc(Cl)cc1N1CCN(C(=O)CSc2nnc3n2C(C)(C)Cc2ccccc2-3)CC1
O=C(N/N=C/c1ccccn1)c1sc2ccccc2c1Cl
C/C(=N\NC(=O)c1cccc(Br)c1)c1ccccn1
O=c1cc(C(F)(F)F)[nH]c2ccc(C(F)(F)F)cc12
O=[N+]([O-])c1ccc(/C=N/N=C/c2ccc([N+](=O)[O-])o2)o1
O=C(N/N=C/c1ccc([N+](=O)[O-])o1)c1ccccc1-n1cccc1
O=C(N/N=C/c1ccc([N+](=O)[O-])o1)c1ccc2c(c1)OCO2
Cc1scc(C(=O)N/N=C/c2ccc([N+](=O)[O-])o2)c1C
O=C(N/N=C/c1ccc([N+](=O)[O-])o1)c1ccccc1NS(=O)(=O)c1cccs1
Cc1nn(-c2cccc(Cl)c2)c2nc(C(F)(F)F)[nH]c(=O)c12
Cc1nn(-c2cc(C(F)(F)F)ccc2Cl)c2nc(C(Cl)(Cl)Cl)[nH]c(=O)c12
COc1cccc(N2CCN(c3ncnc4c3cnn4-c3ccc(C)cc3C)CC2)c1
COc1ccc(-c2n(CC(=O)OC3CC(C)CCC3C(C)C)c3ccccc3[n+]2C)cc1.[Cl-] (configuration not stated)
Cc1csc(SCC(=O)Nc2cccc3nsnc23)n1
Cc1noc(C)c1CSc1nc2ccccc2nc1NS(=O)(=O)c1ccc(Cl)cc1
Cc1[nH]nc2ncc(C(=O)c3ccccc3O)cc12
Fc1ccc(CSc2nnc(-c3ccncc3)o2)cc1
Clc1ccc(CSc2nnc(-c3ccncc3)o2)cc1
O=c1cc(-c2ccccc2Cl)oc2c([N+](=O)[O-])c(O)cc(O)c12
O=C(CSc1nc2nc(-c3cccs3)cc(C(F)(F)F)c2c(=O)[nH]1)Nc1ccc(F)c(F)c1
O=C(CSc1nc2nc(-c3cccs3)cc(C(F)(F)F)c2c(=O)[nH]1)Nc1c(F)c(F)c(F)c(F)c1F
Cc1ccc(C)c(NC(=O)CSc2nc3nc(-c4cccs4)cc(C(F)(F)F)c3c(=O)[nH]2)c1
CCOc1ccccc1NC(=O)CSc1nc2nc(-c3cccs3)cc(C(F)(F)F)c2c(=O)[nH]1
COc1ccc(-c2c(C(F)(F)F)[nH]n3c(=O)cc(-c4ccccc4)nc23)cc1
O=c1cc(-c2ccccc2)nc2c(-c3ccccc3)c(C(F)(F)F)[nH]n12
CC(=O)/C=C/n1c(=S)oc2ccccc21
CC(C)CC(=O)/C=C/n1c(=S)oc2ccccc21
CCOC(=O)N1CCN(C(=O)C2CCCN(Cc3nc(-c4ccc(Cl)cc4)oc3C)C2)CC1 (configuration not stated)
CC(=O)c1c(C)[nH]c(C(=O)OCC(=O)Nc2sc3c(c2C#N)CCCC3)c1C
COc1ccccc1Nc1nc(-c2sc(NC(=O)c3ccco3)nc2C)cs1
Br.CC(=O)Nc1nc(C)c(-c2csc(Nc3ccc(O)cc3)n2)s1
CC[C@H]1CN2CCc3cc(OC)c(OC)cc3[C@@H]2C[C@@H]1C[C@H]1NCCc2cc(OC)c(OC)cc21.Cl
O=C(NC(=S)N1CCN(c2ccc(Cl)cc2[N+](=O)[O-])CC1)c1cccs1
O=C(NC(=S)N1CCN(c2ccc(C(F)(F)F)cc2[N+](=O)[O-])CC1)c1cccs1
O=C(c1ccc2c(c1)CCN2S(=O)(=O)c1ccccc1)N1CCN(c2ccc(F)cc2)CC1
COc1cc(C2CC(c3cccs3)=NN2C(=O)CCl)ccc1OC(F)F (configuration not stated)
COc1ccc(C2CC(c3cccs3)=NN2C(=O)CCl)cc1OC (configuration not stated)
O=C(COc1ccc(C(=O)c2ccccc2)cc1)Nc1cccnc1
Cc1ccc(-n2ncc(Br)c(Br)c2=O)cc1
COc1cc(OC)nc(-n2ncc(Br)c(Br)c2=O)n1
Cc1cccc(/C=C(\c2nc3ccccc3[nH]2)S(=O)(=O)c2ccccc2)c1
O=S(=O)(/C(=C/c1ccc(C(F)(F)F)cc1)c1nc2ccccc2[nH]1)c1ccccc1
CC(C)c1ccc(/C=C(\c2nc3ccccc3[nH]2)S(=O)(=O)c2ccccc2)cc1
N=C1SC(c2ccccc2)C(=O)N1c1ncc(Cc2ccccc2Cl)s1 (configuration not stated)
Cc1ccc(Cc2cnc(N3C(=N)SC(c4ccccc4)C3=O)s2)cc1 (configuration not stated)
N=C1SC(c2ccccc2)C(=O)N1c1ncc(Cc2ccccc2)s1 (configuration not stated)
CCOc1ccc2nc(SCc3ccc(CC(=O)O)cc3)c(C#N)cc2c1
CSc1nc2ccc(NS(=O)(=O)c3ccc4c(c3)OCCO4)cc2s1
Cc1nc2ccc(NS(=O)(=O)c3c(C)c(C)cc(C)c3C)cc2s1
Cc1nc2ccc(NS(=O)(=O)c3ccc4c(c3)OCCO4)cc2s1
O=C(CCl)Nc1cc(SCC(O)CO)cc([N+](=O)[O-])c1 (configuration not stated)
CCOC(=O)N1CCN(C(=O)c2ccc(Cn3c(=S)[nH]c4cc5c(cc4c3=O)OCO5)cc2)CC1
Cc1ccc(-c2c3c(nc4sc(C(N)=O)c(N)c24)CCC3)cc1
Cc1ccc(C(=O)CN2C(=O)c3ccccc3S2(=O)=O)cc1
c1ccc(C2=Nn3c(nnc3-c3ccncc3)SC2)cc1
Nc1ncc([N+](=O)[O-])c(N2CCCCCC2)n1
COc1ccc(-c2cc(=O)oc3c(C)c(OC(=O)c4cccs4)ccc23)cc1
O=C(NCc1cccs1)c1nc2c(nnn2Cc2ccccc2Cl)c(=O)[nH]1
Cc1ccccc1CN1CCc2c(OCC(=O)N3CCCc4ccccc43)cccc2C1=O
CC1Cc2ccccc2N1C(=S)NC(=O)c1cccc(Br)c1 (configuration not stated)
Cc1ccc(C)c(NC(=O)c2ccccc2NS(=O)(=O)c2cc([N+](=O)[O-])ccc2C)c1
c1csc(C2=Nn3c(nnc3-c3ccncc3)SC2)c1
Br.CCCCCCCn1c2c(c(=N)c3c1CCC3)CCCC2
CC1=CC(C)(C)Nc2ccc(OC(=O)CN3C(=O)C4CCCCC4C3=O)cc21 (configuration not stated)
Cn1c(=O)[nH]c(=O)c2c1nc(N1CCC(Cc3ccccc3)CC1)n2Cc1ccccc1
Cc1ccc(-n2nc3c(=O)n(C(C)C(=O)NCCCc4ccccc4)nc(C)c3c2C)cc1 (configuration not stated)
Cc1cc(-c2ccc(C)c(S(=O)(=O)N3CCN(c4ccc(F)cc4)CC3)c2)on1
COc1cccc(C(=O)c2sc(NC(C)C)nc2N)c1
COc1ccc(NS(=O)(=O)c2cccc(NC(=O)c3ccc(Cl)nc3)c2)cc1
Cc1cnc(NC(=O)C2CC(=O)N(c3cccc(Cl)c3)C2)s1 (configuration not stated)
O=C(N/N=C(\c1ccccc1)c1cccnc1)c1cccc(F)c1
COc1ccc(-n2c(C)c(C(C)=O)c3cc(O)ccc32)cc1
O=C(CSc1n[nH]c(-c2ccccn2)n1)Nc1ccc(Cl)cc1
COc1cccc2sc(Nc3nc(-c4ccccn4)cs3)nc12
CC1CCc2c(sc(NC(=O)CSc3ncn[nH]3)c2C#N)C1 (configuration not stated)
O=C(Oc1cc2oc(=O)cc(-c3ccccc3)c2cc1Cl)C1CCCCC1
O=C(c1cnc(N2CCN(c3ccccn3)CC2)c2ccccc12)N1CCN(c2cccc(Cl)c2)CC1
O=C(C1CCC(CNS(=O)(=O)c2cccs2)CC1)N1CCN(c2ccc(Cl)cc2)CC1 (configuration not stated)
Nc1ncc(Br)cc1S(=O)(=O)Nc1cc(C(F)(F)F)cc(C(F)(F)F)c1
COc1ccccc1-c1cc(C(F)(F)F)nc(S(=O)(=O)CCCC(=O)N2CCCCC2C)n1 (configuration not stated)
C=C(C)C(=O)O[C@H]1C/C(C)=C\C(=O)/C=C(\C)[C@H](O)[C@@H]2OC(=O)C(=C)[C@@H]21
O=C(CCl)N(c1ccccc1)c1c[nH]c2ccccc12
N#C/C(=C(/O)Cc1cccc2ccccc12)c1nc2ccccc2s1
Cc1ccc(C(=O)OCn2ncc(Cl)c(Cl)c2=O)cc1
CCc1ccc(CN(C)C(=O)c2cc(COc3cccc4cnccc34)on2)cc1
CC(=O)N1CCCc2cc(S(=O)(=O)N3CCCC(C(=O)N4CCN(c5cccc(Cl)c5)CC4)C3)ccc21 (configuration not stated)
O=C(/C(=C/c1ccc(Cl)cc1)c1nc2ccccc2[nH]1)c1cccs1
CCOC(=O)c1sc(NC(=O)CSc2n[nH]c(-c3ccccc3)n2)c(C#N)c1C
CC(=O)c1ccc(N2CCN(C(=S)Nc3ccc(Oc4ccccc4)cc3)CC2)cc1
O=C(Nc1nnc(-c2ccc(F)cc2)o1)c1cc(Cl)sc1Cl
C/C(=N\NC(=O)c1ccc(Cl)cc1)c1ccccn1
Cc1cc2c(NCc3ccccc3)ncnc2s1.Cl
O=C(Nc1ccc(S(=O)(=O)N2CCCCC2)cc1)c1ccc(CN2CCc3ccccc3C2)cc1
COc1cccc(-c2nnc3n2N=C(C(C)(C)C)CS3)c1
CC(=O)Oc1c(C)cc(Cl)cc1C(=O)Nc1ccc([N+](=O)[O-])cc1Cl
COc1ccc(-c2cc(=O)oc3c(C)c(O)ccc23)cc1
Cc1ccccc1-c1nc(CSc2nc3c(c(=O)[nH]2)CCC3)c(C)o1
Cc1[nH]n(-c2ccccc2)c(=O)c1/C=N/NC(=O)c1cccc([N+](=O)[O-])c1
O=C(Oc1c(-c2ccccc2)c(=O)n2c3c(cccc13)CC2)c1ccccc1
COCCn1c(C)cc(C(=O)COc2ccc(C)nc2[N+](=O)[O-])c1C
Cc1cc(Nc2cccc([N+](=O)[O-])c2)n2c(nc3ccccc32)c1C#N
